From PubChem BioAssay
Hits are enriched below; roughly 4.1% of the tested compounds scored in any of these assays.
Mdm2-MdmX inh: human Mdm2/MdmX binding inhibition; SaOS-2 split-luciferase Mdm2/MdmX complementation, luminescence; 3% of 330,000 active; inhibition, % at 8 µM; AID 485346;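 active = inhibition of at least 50% at 8 µM in the primary screen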
Target sequence (O15151 whole entry, looked up): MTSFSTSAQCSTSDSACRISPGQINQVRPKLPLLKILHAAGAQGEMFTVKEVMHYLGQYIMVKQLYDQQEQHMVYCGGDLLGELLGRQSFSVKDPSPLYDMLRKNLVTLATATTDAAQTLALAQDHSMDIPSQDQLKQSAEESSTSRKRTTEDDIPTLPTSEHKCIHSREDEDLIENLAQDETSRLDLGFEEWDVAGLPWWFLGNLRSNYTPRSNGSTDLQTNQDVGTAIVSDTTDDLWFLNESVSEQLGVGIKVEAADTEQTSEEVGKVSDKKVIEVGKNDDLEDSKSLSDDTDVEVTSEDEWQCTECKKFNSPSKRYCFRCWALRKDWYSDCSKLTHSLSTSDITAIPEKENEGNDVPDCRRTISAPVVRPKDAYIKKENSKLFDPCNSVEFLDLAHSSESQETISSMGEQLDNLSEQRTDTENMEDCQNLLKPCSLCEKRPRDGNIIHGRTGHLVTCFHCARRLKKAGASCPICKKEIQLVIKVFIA
Target sequence (Q00987 whole entry, looked up): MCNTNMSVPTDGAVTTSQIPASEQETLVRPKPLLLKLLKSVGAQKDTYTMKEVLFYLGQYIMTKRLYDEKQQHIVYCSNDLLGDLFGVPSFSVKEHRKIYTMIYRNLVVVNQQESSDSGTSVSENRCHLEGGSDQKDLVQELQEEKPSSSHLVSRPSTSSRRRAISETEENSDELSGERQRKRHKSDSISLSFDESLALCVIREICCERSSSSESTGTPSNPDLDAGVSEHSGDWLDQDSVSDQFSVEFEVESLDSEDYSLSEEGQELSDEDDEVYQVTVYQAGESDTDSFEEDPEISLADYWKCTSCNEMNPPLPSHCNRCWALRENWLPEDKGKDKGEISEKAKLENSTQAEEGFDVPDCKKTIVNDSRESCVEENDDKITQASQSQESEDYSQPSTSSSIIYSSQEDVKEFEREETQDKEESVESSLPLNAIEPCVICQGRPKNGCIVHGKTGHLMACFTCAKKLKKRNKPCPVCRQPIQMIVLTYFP
KLF5 inhibitor: suppresses KLF5 promoter-driven expression; DLD-1 KLF5 promoter-luciferase reporter, luminescence; 0.23% of 290,000 active; inhibition, % at 5 µM;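 active = inhibition above a per-plate limit of that plate's mean compound inhibition plus 3 SD, cut at about 60% in these data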;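 note: 0% = DMSO wells and 100% = LY294002 at 200 µM; higher means less KLF5 promoter-driven luciferase light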
aSyn 5UTR inh: 5' untranslated region of α-synuclein, MLPCN primary screen. alpha-synuclein 5'UTR reporter, inhibitor activity. inhibition, % (tested at 7.5 µM). 0.82% of 300,000 active. AID 1813; in the data active = inhibition above about 60%;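 note: H4 neuroglioblastoma cells stably carrying SNCA 5'UTR luciferase fusion; 0% = DMSO wells and 100% = positive control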
Jurkat NFkB inh: lowers PMA/ionomycin-induced NF-kB signal in Jurkat cells. PMA/ionomycin-induced NF-kB luciferase reporter, luminescence. inhibition, % at 4 µM. 0.53% of 330,000 active; in the data active = inhibition above about 50%
697 NFkB inh: lowers PMA/ionomycin-induced NF-kB signal in 697 B cells. 0.33% of 330,000 active. AID 435022. 697 B-cell NF-kB luciferase reporter, 16 h. inhibition, % at 4 µM; in the data active = inhibition above about 35%
Gli-Sufu antag: antagonists of Gli-Sufu signaling. Sufu-KO-LIGHT fibroblasts, Gli luciferase reporter luminescence. inhibition, % at 5 µM. 0.74% of 340,000 active. AID 588413;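 active = inhibition above about 55%, limit read from the data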;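 note: 0% = DMSO-treated cells and 100% = wells with medium but no cells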
Mdm2 MdmX conf: confirmation of human Mdm2/MdmX interaction inhibitors. inhibition, % at 8 µM. Mdm2-MdmX binding, luminescent assay. shares compounds with Mdm2-MdmX inh. AID 489028. 55% of 10,000 active; in the data active = inhibition above about 40%
FLuc counter: inhibits full-length luciferase, flagging false Mdm2/MdmX hits. shares compounds with Mdm2-MdmX inh. SaOS-2 full-length luciferase counterscreen, luminescence. inhibition, % at 8 µM. 77% of 6,200 active. AID 504607;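 active = mean inhibition at 8 µM reaching about 37%, which flags the compound as non-specific, limit read from the data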;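 note: p53-null SaOS-2 cells with luciferase driven by a doxycycline-inducible promoter; compound on cells about two nights before reading with doxycycline added after day one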
* hit, by the source's call; · = not tested or not shown.

SMILES	Mdm2-MdmX inh	KLF5 inhibitor	aSyn 5UTR inh	Jurkat NFkB inh	697 NFkB inh	Gli-Sufu antag	Mdm2 MdmX conf	FLuc counter
CC(NC(=O)COC(=O)CNS(=O)(=O)/C=C/c1ccccc1)c1ccccc1 (centres undefined)	3.9	·	·	25.5	5.1	-6.5	·	·
Cn1nc(C(=O)N2CCN(c3ccccc3)CC2)c2c1-c1ccccc1S(=O)(=O)C2	17.3	0.7	-14.1	-0.7	-8.9	4.2	·	·
Cc1nn(-c2ccccc2)c(N2CCCC2)c1/C=N/NC(=S)Nc1ccccc1F	44.3	-67.8	-59.7	-65.8	-207.2	11.8	·	·
O=C(CN(Cc1ccccc1)C(=O)CCl)c1cccc(Br)c1	100.2*	·	·	4.5	12.1	-5.8	80.1*	60.1*
OC(CN1CCN(c2cccc(C(F)(F)F)c2)CC1)c1c[nH]c2ccccc12 (centres undefined)	50.0	-31.4	21.3	4.4	10.6	15.8	46.3*	64.1*
CN(c1nc(-c2ccc(Br)cc2)cs1)C1CCS(=O)(=O)C1 (centres undefined)	-36.8	-31.3	-111.9	-68.0	-30.9	-42.6	·	·
C=CCn1c(SCc2c(C)noc2C)nc2sc3c(c2c1=O)CCCC3	52.3*	12.8	29.9	22.5	-30.1	14.2	55.3*	40.9*
COc1cccc(CN2CCNC(=O)C2CC(=O)NCCOc2cccnc2)c1 (centres undefined)	-5.6	-6.1	10.1	-1.1	6.8	30.5	·	·
CC(C)C(C(=O)Nc1ccc2c(c1)OCCOCCOCCOCCO2)N1C(=O)c2ccccc2C1=O (centres undefined)	-19.6	-16.9	7.0	-0.8	11.3	-6.2	·	·
CCOC(=O)c1sc(NC(=O)CSc2nc3c(cc2C#N)CCCCC3)c(C#N)c1C	71.5*	-28.6	-142.8	-17.5	-121.7	-14.9	26.0	·
COc1ccc(OCC2CCNCC2)cc1	-19.1	-6.1	-27.3	-4.9	-8.3	-5.5	·	·
Cc1cccc(NC(=S)N=Nc2c(O)[nH]c3ccccc23)c1	53.7*	-12.4	53.3	-2.9	3.0	14.2	38.0	56.6*
CCc1cc(C)cc(OCCNC(=O)c2cncc(Br)c2)c1	58.5*	-26.0	-6.8	4.4	-5.0	-5.9	29.2	·
COc1ccc2[nH]c(=O)c(CN(Cc3cccs3)S(=O)(=O)c3cccc4nsnc34)cc2c1	75.1*	-14.6	75.9*	47.3	19.3	7.5	76.4*	44.8*
C=CCNc1nc(NCc2ccccc2)c(C#N)c2c1CN(C)CC2	73.8*	8.0	48.7	2.7	8.2	-2.2	51.5*	61.3*
O=C(Nc1nc2ccccc2n1CCN1CCOCC1)c1ccccc1	2.8	-14.6	-6.3	-7.1	-0.4	-1.5	·	·
CCOC(=O)N1CCN(Cc2ccc(O)c3ncccc23)CC1	50.2*	7.9	17.7	3.4	-8.5	26.2	-8.9	·
Cc1ccc(OCC(=O)NCc2ccc3c(c2)OCO3)c([N+](=O)[O-])n1	-21.9	5.2	8.1	8.1	7.0	-7.9	·	·
C=CCn1c(COc2ccccc2)nnc1SC(C)C(=O)N/N=C/c1cc(Cl)ccc1O (centres undefined)	64.6*	33.5	·	15.7	17.1	10.4	60.0*	30.6
CCOc1cc(S(=O)(=O)n2cnc(C)c2)ccc1Cl	18.3	-9.1	3.4	4.0	16.9	6.2	·	·
Cc1nnnn1/C(=C\c1ccccc1)C(=O)OCC(=O)Nc1cccc(S(=O)(=O)N(C)C)c1	71.9*	·	·	6.5	-9.1	5.4	39.4	34.0
O=C(Cn1nc([N+](=O)[O-])nc1Br)NC(c1ccccc1)c1ccccc1	-31.0	8.5	-32.5	0.2	-13.1	2.8	·	·
Cc1cccc(NC(=O)CN2C(=O)S/C(=C\c3ccccn3)C2=O)c1	84.0*	-26.1	-1.1	11.0	7.9	-12.6	24.6	·
COc1ccc(C(=O)NNC(=S)NC(=O)/C=C/c2cccs2)cc1	42.3	-30.8	29.8	-6.5	13.6	0.2	·	·
Cc1cccc(C(=O)N[C@H](C(=O)Nc2ncc(C)s2)C(C)C)c1	67.9*	41.6	-6.7	5.0	-30.1	-92.7	63.8*	98.9*
O=C(Cc1c(F)cccc1Cl)NCC(=O)OCc1ccccc1	-10.4	·	2.4	-5.4	6.3	0.3	·	·
